From PubChem BioAssay (NCATS)
Results filed as inconclusive are left out. A number with no mark means an inactive call. Calls of active or inactive are those of the source. Unless noted, the call rests on the fitted dose curve; in most records, active means well fitted inhibition curve with a large enough effect; inconclusive means small, poorly fitted or top-dose-only effect, or effect the other way; inactive means flat fitted curve, though single readings scatter.

System: not listed separately
Assay: qHTS for Inhibitors of Plasmodium falciparum (CP250) proliferation (AID 504320); further: potency means the concentration at half of the fitted maximal effect;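 on activity change, negative = inhibition: plate controls were DMSO vehicle for no effect and 0.29 µM artemisinin control for full effect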
Conditions: P. falciparum CP250 in erythrocytes, SYBR Green DNA, 72 h; series mostly up to 6.7 µM; activity change, negative = inhibition: at the top concentration
How it was run: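 Erythrocytes infected with P. falciparum line (0.3% parasitemia, 2.5% hematocrit final) incubated with compounds 72 h at 37 °C, 5% CO2; SYBR Green lysis buffer added, fluorescence read next day. Normalized to 0.29 uM artemisinin and DMSO.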

Row | SMILES | Potency | activity change, negative = inhibition
1 | COC(=O)C1=C(C)N(Cc2ccccc2)C(=NCCc2ccccn2)NC1c1cccc(C(F)(F)F)c1 (stereo not drawn) | 849 nM (active) | 
2 | CC(=O)C1=C(C)N(Cc2ccco2)C(=O)NC1c1ccccc1 (stereo not drawn) |  | 6.37%
3 | CC(=O)C1=CN(CCc2c[nH]c3ccccc23)C(=O)NC1c1ccccc1 (stereo not drawn) |  | -0.0411%
4 | CCN1C(=NCc2ccc(OC)cc2)N[C@@H](CCc2ccccc2)[C@H](C(=O)NCc2ccc(OC)cc2)[C@H]1C |  | -4.04%
5 | C[C@@H]1CC[C@H]2C(=O)N(Cc3cccc([N+](=O)[O-])c3)C[C@@H](O)CN2[C@@H]1c1ccc(Br)cc1 |  | 0.958%
6 | C=C(C(C)=O)C(O)c1ccc(C(F)(F)F)cc1 (stereo not drawn) |  | -1.02%
7 | COC(=O)[C@H]1[C@@H](c2ccccc2)NC(=O)N(CCc2cc(OC)c(OC)c(OC)c2)[C@@H]1C |  | -2.11%
8 | CC(C)OC(=O)[C@@H]1CC[C@H](C)[C@@H](CCC[C@@H]2CC=C[C@H](CC#N)O2)O1 |  | 4.92%
9 | COc1ccc2c(c1)[C@H](C=Cc1ccccc1)[C@@H]([C@H](O)CO)O2 |  | -0.851%
10 | COCCN1C(=O)CC[C@@]23C1=NC(C(=O)OC)=C(C(=O)OC)[C@@H]2N(CC=C(C)C)c1ccccc13 |  | -2.19%
11 | CON(C)C(=O)c1nnc2c3ccccc3n(S(=O)(=O)c3ccc(C)cc3)c2n1 |  | 0.974%
12 | CCOC(=O)C(C)=NNC(C)=O |  | 1.18%
13 | COc1ccc2c(c1)[C@@]1(OCCC=C[C@@H]1C)C(=O)N2Cc1ccc(Br)cc1 |  | 4.62%
14 | CCCCCCCc1cc2ccccc2c2c(C=O)c(CCCC)c(C(=O)OC)n12 |  | -4.43%
15 | CC(CCN1CCc2nc(-c3ccccc3)c(-c3ccccc3)cc2C1)=NOC[C@@H](O)COCc1ccco1 |  | 0.66%
16 | C=C(C(C)=O)C(O)c1ccccc1 (stereo not drawn) |  | 6.19%
17 | CC(CCC(=O)OC[C@H]1O[C@H](C#Cc2ccccc2)C=C[C@H]1Oc1ccc(C)cc1)=NO[C@H](C)c1cn([C@H](CO)Cc2ccccc2)nn1 |  | -8.07%
18 | O=C(C=NO)NCCCCNC(=O)C=NO |  | 4.32%
19 | COC[C@@H](OC(C)=O)[C@H]1OCc2ccccc2[C@@H]1C=Cc1ccccc1 |  | 3.78%
20 | CCN1C(=NCCc2cccnc2)N[C@H](CCc2ccccc2)[C@H](C(=O)OC)[C@H]1C |  | 0.586%

Row | SMILES | Potency | activity change, negative = inhibition
21 | CCCCc1nc2c(c3c1C[C@H](C)OC3)CN(C(=O)Cc1cccs1)CC2 | inactive | 
22 | CC(CCN1CCCCc2nc(C)c(C)cc21)=NO[C@H](C)c1cn([C@H](CO)Cc2ccccc2)nn1 |  | 2.95%
23 | CC(C)[C@@H](OCc1ccccc1)[C@H](C)C=NOC[C@@H](C)[C@H](OCc1ccccc1)C(C)C |  | -0.208%
24 | CCOC(=O)CN1C(=O)NC(c2ccc(Br)cc2)C(C(=O)OC)=C1C (stereo not drawn) |  | -2.29%
25 | COC(=O)CC=C1c2ccc(F)cc2[C@@H](OC)[C@@H]1C |  | 2.47%
26 | CC(=O)OC[C@H]1O[C@H](CCON=C(C)CCN2CCCCc3nc(C)c(C)cc32)C=C[C@H]1OC(C)=O |  | 0.803%
27 | COC[C@@H](O)[C@H]1OCc2ccccc2[C@H]1C=Cc1ccccc1 |  | 6.55%
28 | COC(=O)C1=C(C(=O)OC)[C@@H]2N(C)c3ccccc3[C@@]23CCC(=O)N(CCCOC(C)C)C3=N1 |  | 9.74%
29 | C#CCN1C(=O)[C@@]2(CC(C)=CC[C@@H](C)O2)c2ccccc21 |  | 2.09%
30 | COc1ccc(-c2ccc3c(n2)CCCN3CC(O)CN2CCCc3nc(C)c(C)cc32)cc1 (stereo not drawn) |  | -5.01%
31 | C=CCOC(=O)N[C@H](c1ccc2ccccc2c1)[C@H](C)C=CCC(=O)OC |  | 3.11%
32 | COC(=O)[C@@]1(C=C[C@@H](C)[C@H](OC)c2ccccc2Br)[C@@H]2OCCC[C@@H]21 |  | 7.57%
33 | C=CCN1c2ccccc2[C@]23CCC(=O)N(Cc4ccco4)C2=NC(C(=O)OC)=C(C(=O)OC)[C@H]13 |  | -10.1%
34 | COc1ccc(C(=O)CC(=O)c2c(O)cc(OC)cc2OC)cc1 |  | 4.4%
35 | COC(=O)CCC(=O)OC1(C)C(=O)C=C2C=C(C3CC3)N(Cc3ccco3)C=C2C1=O (stereo not drawn) | inactive | 
36 | C#CCN1C(=O)CC[C@@]23C1=NC(C(=O)OC)=C(C(=O)OC)[C@@H]2N(CC=C(C)C)c1ccccc13 | inactive | 
37 | CCCCCCCC1=Cc2ccc(F)cc2C(C(C(C)=O)C(=O)OC)N1C(=O)OC (stereo not drawn) | inactive | 
38 | COC1=C[C@H](C(=O)NCc2ccc(OC)cc2)C(C)C(c2ccccc2)CC1=O (stereo partly drawn) |  | 2.55%
39 | CCN1C(=O)NC(CCc2ccccc2)C(C(C)=O)=C1C (stereo not drawn) |  | 5.03%

Target: Atrial natriuretic peptide receptor 1 (Homo sapiens) (UniProt P16066)
Sequence (P16066 whole entry, looked up): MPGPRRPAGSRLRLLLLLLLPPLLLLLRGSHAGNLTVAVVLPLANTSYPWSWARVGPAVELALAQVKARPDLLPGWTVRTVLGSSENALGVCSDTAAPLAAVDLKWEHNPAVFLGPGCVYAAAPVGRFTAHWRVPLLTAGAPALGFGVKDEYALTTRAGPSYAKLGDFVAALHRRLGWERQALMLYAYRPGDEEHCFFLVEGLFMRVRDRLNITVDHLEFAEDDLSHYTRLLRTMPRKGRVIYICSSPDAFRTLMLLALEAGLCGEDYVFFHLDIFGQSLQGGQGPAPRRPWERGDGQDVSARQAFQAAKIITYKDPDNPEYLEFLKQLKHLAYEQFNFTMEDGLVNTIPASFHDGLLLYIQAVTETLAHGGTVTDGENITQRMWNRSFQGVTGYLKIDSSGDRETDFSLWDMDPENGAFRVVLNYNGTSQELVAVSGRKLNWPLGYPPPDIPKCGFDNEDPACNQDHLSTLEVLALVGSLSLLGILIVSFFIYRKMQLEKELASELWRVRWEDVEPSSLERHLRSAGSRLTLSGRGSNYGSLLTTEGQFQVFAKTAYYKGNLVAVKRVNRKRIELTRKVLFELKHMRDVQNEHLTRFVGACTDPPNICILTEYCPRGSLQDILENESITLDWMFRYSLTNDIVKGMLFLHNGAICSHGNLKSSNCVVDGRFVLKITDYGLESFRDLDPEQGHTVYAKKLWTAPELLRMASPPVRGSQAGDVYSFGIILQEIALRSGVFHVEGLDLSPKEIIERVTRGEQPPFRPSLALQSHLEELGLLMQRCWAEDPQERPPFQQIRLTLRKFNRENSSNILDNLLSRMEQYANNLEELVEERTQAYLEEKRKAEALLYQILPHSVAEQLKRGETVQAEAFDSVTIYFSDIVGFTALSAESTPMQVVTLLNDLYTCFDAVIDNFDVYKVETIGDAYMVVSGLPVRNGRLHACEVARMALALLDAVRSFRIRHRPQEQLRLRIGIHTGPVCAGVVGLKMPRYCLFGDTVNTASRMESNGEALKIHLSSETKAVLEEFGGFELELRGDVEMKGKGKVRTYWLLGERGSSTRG
Assay: Natriuretic polypeptide receptor (hNpr1) antagonism - Pilot CMLD screen (AID 1347052; calls by dose curve;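 further: HEK293 cells with hNpr1 stimulated by hNppA peptide at 0.1 nM; cGMP level read as GloSensor luciferase luminescence after agonist stimulation; on the % scale 0 is the no-effect control and ±100 the full control effect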)
Conditions: HEK293 hNpr1 GloSensor cGMP luminescence, ANP-stimulated; series mostly up to 9.22 µM; activity change, negative = inhibition: at the top concentration

Row | SMILES | activity change, negative = inhibition | Potency
40 | COC(=O)C1=C(C)N(Cc2ccccc2)C(=NCCc2ccccn2)NC1c1cccc(C(F)(F)F)c1 (stereo not drawn) | -0.457% | 
41 | CC(=O)C1=C(C)N(Cc2ccco2)C(=O)NC1c1ccccc1 (stereo not drawn) | 0.967% | 
42 | CC(=O)C1=CN(CCc2c[nH]c3ccccc23)C(=O)NC1c1ccccc1 (stereo not drawn) | 0.305% | 
43 | CCN1C(=NCc2ccc(OC)cc2)N[C@@H](CCc2ccccc2)[C@H](C(=O)NCc2ccc(OC)cc2)[C@H]1C | 1.66% | 
44 | C[C@@H]1CC[C@H]2C(=O)N(Cc3cccc([N+](=O)[O-])c3)C[C@@H](O)CN2[C@@H]1c1ccc(Br)cc1 | -0.764% | 
45 | C=C(C(C)=O)C(O)c1ccc(C(F)(F)F)cc1 (stereo not drawn) | -27.6% | 
46 | COC(=O)[C@H]1[C@@H](c2ccccc2)NC(=O)N(CCc2cc(OC)c(OC)c(OC)c2)[C@@H]1C | 5.68% | 
47 | CC(C)OC(=O)[C@@H]1CC[C@H](C)[C@@H](CCC[C@@H]2CC=C[C@H](CC#N)O2)O1 | 2.3% | 
48 | COc1ccc2c(c1)[C@H](C=Cc1ccccc1)[C@@H]([C@H](O)CO)O2 | -1.16% | 
49 | COCCN1C(=O)CC[C@@]23C1=NC(C(=O)OC)=C(C(=O)OC)[C@@H]2N(CC=C(C)C)c1ccccc13 | 0.66% | 
50 | CON(C)C(=O)c1nnc2c3ccccc3n(S(=O)(=O)c3ccc(C)cc3)c2n1 | 15.2% | 
51 | CCOC(=O)C(C)=NNC(C)=O | 8.93% | 
52 | COc1ccc2c(c1)[C@@]1(OCCC=C[C@@H]1C)C(=O)N2Cc1ccc(Br)cc1 | -3.61% | 
53 | CCCCCCCc1cc2ccccc2c2c(C=O)c(CCCC)c(C(=O)OC)n12 | 4.18% | 
54 | CC(CCN1CCc2nc(-c3ccccc3)c(-c3ccccc3)cc2C1)=NOC[C@@H](O)COCc1ccco1 | 1.72% | 
55 | C=C(C(C)=O)C(O)c1ccccc1 (stereo not drawn) | -1.76% | 
56 | CC(CCC(=O)OC[C@H]1O[C@H](C#Cc2ccccc2)C=C[C@H]1Oc1ccc(C)cc1)=NO[C@H](C)c1cn([C@H](CO)Cc2ccccc2)nn1 | -1.74% | 
57 | O=C(C=NO)NCCCCNC(=O)C=NO | 0.538% | 
58 | COC[C@@H](OC(C)=O)[C@H]1OCc2ccccc2[C@@H]1C=Cc1ccccc1 | 1.71% | 
59 | CCN1C(=NCCc2cccnc2)N[C@H](CCc2ccccc2)[C@H](C(=O)OC)[C@H]1C | -2.17% | 

Row | SMILES | activity change, negative = inhibition | Potency
60 | CCCCc1nc2c(c3c1C[C@H](C)OC3)CN(C(=O)Cc1cccs1)CC2 | 0.0296% | 
61 | CC(CCN1CCCCc2nc(C)c(C)cc21)=NO[C@H](C)c1cn([C@H](CO)Cc2ccccc2)nn1 | 5.53% | 
62 | CC(C)[C@@H](OCc1ccccc1)[C@H](C)C=NOC[C@@H](C)[C@H](OCc1ccccc1)C(C)C | 1.2% | 
63 | CCOC(=O)CN1C(=O)NC(c2ccc(Br)cc2)C(C(=O)OC)=C1C (stereo not drawn) | -0.186% | 
64 | COC(=O)CC=C1c2ccc(F)cc2[C@@H](OC)[C@@H]1C | 2.43% | 
65 | CC(=O)OC[C@H]1O[C@H](CCON=C(C)CCN2CCCCc3nc(C)c(C)cc32)C=C[C@H]1OC(C)=O | -2.79% | 
66 | COC[C@@H](O)[C@H]1OCc2ccccc2[C@H]1C=Cc1ccccc1 | 0.929% | 
67 | COC(=O)C1=C(C(=O)OC)[C@@H]2N(C)c3ccccc3[C@@]23CCC(=O)N(CCCOC(C)C)C3=N1 | -5.74% | 
68 | C#CCN1C(=O)[C@@]2(CC(C)=CC[C@@H](C)O2)c2ccccc21 | 4.76% | 
69 | COc1ccc(-c2ccc3c(n2)CCCN3CC(O)CN2CCCc3nc(C)c(C)cc32)cc1 (stereo not drawn) | 9.71% | 
70 | C=CCOC(=O)N[C@H](c1ccc2ccccc2c1)[C@H](C)C=CCC(=O)OC | -15% | 
71 | COC(=O)[C@@]1(C=C[C@@H](C)[C@H](OC)c2ccccc2Br)[C@@H]2OCCC[C@@H]21 | -3.13% | 
72 | C=CCN1c2ccccc2[C@]23CCC(=O)N(Cc4ccco4)C2=NC(C(=O)OC)=C(C(=O)OC)[C@H]13 | -0.155% | 
73 | COc1ccc(C(=O)CC(=O)c2c(O)cc(OC)cc2OC)cc1 | 3.06% | 
74 | COC(=O)CCC(=O)OC1(C)C(=O)C=C2C=C(C3CC3)N(Cc3ccco3)C=C2C1=O (stereo not drawn) | -3.5% | 
75 | C#CCN1C(=O)CC[C@@]23C1=NC(C(=O)OC)=C(C(=O)OC)[C@@H]2N(CC=C(C)C)c1ccccc13 |  | inactive
76 | CCCCCCCC1=Cc2ccc(F)cc2C(C(C(C)=O)C(=O)OC)N1C(=O)OC (stereo not drawn) |  | inactive
77 | COC1=C[C@H](C(=O)NCc2ccc(OC)cc2)C(C)C(c2ccccc2)CC1=O (stereo partly drawn) | -2.64% | 
78 | CCN1C(=O)NC(CCc2ccccc2)C(C(C)=O)=C1C (stereo not drawn) | 1.51% | 
